Bioassay records: PubChem BioAssay, National Center for Advancing Translational Sciences (NCATS)
SNCA expr inhib: inhibitors of alpha-synuclein (SNCA) gene expression; HEK-293 SNCA-luciferase knock-in, luminescence, 24 h; Potency, µM (series often up to 57.2 µM), without a hit: top-dose activity change, negative = inhibition, actives largely listed as inhibitors; actives 0.17% (n = 140,000);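 also: plate controls were DMSO cells for no effect and cell-free wells for full effect; nearly all actives have a fitted effect of over 45% in size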
FLuc inh: blocks purified firefly luciferase enzyme activity | P08659 | purified P. pyralis luciferase, luminescence, biochemical | Potency, µM (highest dose often 115 µM), most hits filed as inhibitors | actives 2.5% (n = 76,000); also: nearly all actives have a fitted effect of over 65% in size
Target sequence (P08659 whole entry, looked up): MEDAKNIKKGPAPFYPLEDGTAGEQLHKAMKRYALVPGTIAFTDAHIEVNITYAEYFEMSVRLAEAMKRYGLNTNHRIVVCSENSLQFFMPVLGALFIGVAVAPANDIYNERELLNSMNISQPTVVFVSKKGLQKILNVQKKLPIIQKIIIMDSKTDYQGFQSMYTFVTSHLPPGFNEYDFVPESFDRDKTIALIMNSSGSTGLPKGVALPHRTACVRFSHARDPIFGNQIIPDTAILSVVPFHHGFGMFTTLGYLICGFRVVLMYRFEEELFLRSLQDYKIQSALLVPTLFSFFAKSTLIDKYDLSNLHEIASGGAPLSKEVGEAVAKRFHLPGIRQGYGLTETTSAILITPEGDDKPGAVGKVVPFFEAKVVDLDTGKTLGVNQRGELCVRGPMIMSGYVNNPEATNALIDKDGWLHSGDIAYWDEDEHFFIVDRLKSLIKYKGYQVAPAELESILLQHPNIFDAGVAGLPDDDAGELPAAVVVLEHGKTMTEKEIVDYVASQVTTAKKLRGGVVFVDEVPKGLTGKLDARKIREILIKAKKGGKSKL
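FLuc 10nM, D-luciferin 10uM, ATP 10uM, Mg acetate 10mM, Tris acetate pH 7.5, Tween/BSA; cpd qHTS; enzyme added last; CCD luminescence.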
HEK293 tox: HEK 293 cell cytotoxicity; actives 6.6% (n = 94,000); AID 1345083; Potency, µM (top dose mostly 115 µM), for inactives: top-dose activity change, negative = cytotoxicity, actives largely listed as inhibitors; HEK 293 viability, ATP luminescence (CellTiter-Glo), 48-72 h; also: nearly all actives have a fitted effect of over 60% in size
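CellTiter-Glo luminescence (cellular ATP) was read after 48 or 72 hr of compound exposure at 37 degree Celsius. Cells were HEK 293 plated at 250 cells/well.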
3T3 cytotox: NIH 3T3 cell cytotoxicity. Potency, µM (series often up to 96.7 µM), for the others: at the top dose activity change, negative = cytotoxicity, most hits filed as inhibitors. NIH 3T3 viability, CellTiter-Glo ATP luminescence, 48-72 h. actives 4.3% (n = 94,000); also: nearly all actives have a fitted effect of over 55% in size
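First NIH 3T3 cells are plated at 400 cells/well; next compound is pinned in; then plates incubate 48 or 72 hr at 37 °C; finally CellTiter-Glo is added and luminescence read after 10 min.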
NPR1 antag: human Npr1 receptor antagonism; HEK293 hNpr1 GloSensor cGMP, ANP-stimulated luminescence; Potency, µM (doses to about 46.3 µM), for the others: top-dose activity change, negative = inhibition, most hits filed as inhibitors; actives 1.6% (n = 76,000); calls by dose curve; also: nearly all actives have a fitted effect of over 60% in size
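HEK293 cells stably expressing human Npr1 and cGMP GloSensor pGS-40F, loaded 2 h with 2% GloSensor reagent, given compound 30 min at room temperature. Luminescence read before and 20 min after 0.1 nM hNppA.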
HEK293 viab: counter-screen for SNCA expression inhibitors: cell viability | HEK-293-SNCA-luc viability, GF-AFC fluorescence, 24 h | Potency, µM (doses to about 57.1 µM), inactives show at the highest dose activity change, negative = cytotoxicity, most hits filed as cytotoxic | actives 0.12% (n = 150,000) | AID 1671193;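 also: 0% = DMSO-treated cells and -100% = medium-only wells without cells; nearly all actives have a fitted effect of over 30% in size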
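HEK-293-SNCA-luc cells (1500/well) plated 24 h, then exposed 24 h to a dilution series; GF-AFC added 30 min at 37C, fluorescence 405/540 nm; normalised to medium-only and DMSO wells, Hill fit.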
Starred values were filed as active, the others as inactive; i = inactive; u = inconclusive; x = no result shown; [ ] = dose if it differs, or a comment. Sampled rows, rich in hits. Any-hit rate of the full collection: about 7.2%. Unless noted, calls follow the shape of the dose curve; as a rule, active = well fitted curve in the direction sought with a large enough effect; inconclusive = small, poorly fitted or top-dose-only effect, or another doubt; inactive = no such curve, though single readings can be large; an effect the other way counts as inactive or inconclusive. Unless noted, % is scaled to controls: 0 for no effect and ±100 for the full control effect; potency is read from the fitted curve at half-maximal effect.

SMILES	SNCA expr inhib	FLuc inh	HEK293 tox	3T3 cytotox	NPR1 antag	HEK293 viab
O=C(Nc1ccc([C@H]2OCC(=O)N(Cc3ccc(F)cc3)[C@@H]2CO)cc1)C1CCOCC1	8.0%	i	-14.3%	-15.9%	2.0%	6.7%
O=C1Nc2ccc(-c3cccc(C(F)(F)F)c3)cc2C(=O)N2CCN(C(=O)c3cccnc3)C[C@H]12	11.3%	i	u	-18.8%	-4.3%	3.9%
CCN(CC)Cc1cnc2c(C(=O)N3CCC(N4CCCC4)CC3)cnn2c1	14.6%	i	u	-3.9%	1.4%	1.5%
COc1ccc(C(=O)N[C@H]2C[C@@H](c3nc(-c4cncnc4)no3)N(C)C2)cc1	-5.8%[87.6 µM]	u	-3.6%[172 µM]	-12.4%[138 µM]	3.5%[70.6 µM]	-23.4%[87.6 µM]
COCCN(C)C(=O)C1(C)CN(Cc2ccccc2)Cc2ccc(NCC(C)C)nc21 (configuration not stated)	u	i	79.4µM*	u	0.6%[70.6 µM]	u
O=C(Nc1ccc(C(=O)N2CCCCC2)cc1)c1nsc2ccccc12	10µM*	x	x	x	x	-19.5%
CC(C)[C@@H]1C[C@@H]2C[C@@H](NCc3ccccc3)C[C@]2(c2ccccc2)CO1	x	x	79.4µM*	u	x	x
CCc1cccc(NC(=O)CC2CCCN(c3cn[nH]c(=O)c3)C2)c1 (configuration not stated)	21.2%	i	u	-22.1%	-3.7%	7.0%
O=C(Nc1ccccc1)N1CCN(c2nccc(Nc3ccccc3F)n2)CC1	-23.2%	x	u	44.7µM*	x	-17.7%[12.5 µM]
CN1C(=O)[C@@H]2C[C@@H](CN2Cc2ccnc3ccccc23)Oc2ccccc21	4.0%[87.6 µM]	i	u	89.1µM*	-29.0%[70.6 µM]	-13.7%[87.6 µM]
COc1cccc(-c2cc(C(=O)NCC3CCCCC3)c3cnn(C)c3n2)c1	x	x	39.8µM*	u	x	x
CC(C)CNC(=O)Cc1ccc(N(Cc2ccccc2)C(=O)c2ccco2)cc1	10.3%	i	u	u	-12.2%	5.5%
CC(=O)N1CCCN(Cc2ccc3c(c2)OCO3)c2ccccc21	30.5%	i	u	u	4.1%	-10.7%
Fc1ccc(CN2CC[C@H](c3nnc(Cc4ccccc4)o3)C2)cc1F	1.2%[87.6 µM]	i	u	u	0.3%[70.6 µM]	-14.2%[87.6 µM]
COc1cccc(CN2C(=O)OC3(CCN(C(=O)C4CCC4)CC3)C2(C)c2cccnc2)c1 (configuration not stated)	-11.3%	i	4.6%	u	3.0%	3.5%
C[C@]1(O)CCN(C(=O)c2ccc(N3CCOCC3)cc2)C[C@@H]1O	2.2%	i	2.9%	i	8.4%	11.5%
CC(C)(O)Cn1c(NC(=O)c2ccc(-c3cn[nH]c3)s2)nc2cc(CN3CCOCC3)ccc21	3.41µM*	x	x	x	x	u
Cc1ccc(OCC(=O)NCCC2CCN(C(=O)Nc3ccccc3F)CC2)cc1	-26.9%	i	-0.9%	-0.8%	-3.5%	4.8%
CC(C)c1ccc(CC(=O)N2CCCc3ncc(C(=O)N4CCCC[C@@H]4Cc4ccccc4)cc32)cc1	-28.4%	i	44.7µM*	35.5µM*	-6.6%	u
NCC(O)(CS(=O)(=O)O)c1ccc(Cl)cc1 (configuration not stated)	-0.4%	x	x	x	x	4.2%
CCn1cc(-c2cc(C(=O)N3CCCCCC3)c3cccc(C)c3n2)cn1	2.7%	i	u	u	1.2%	u
COc1ccc(N2CCN(c3cc(C4CC(N)C4)nc(N)n3)CC2(C)C)cc1 (configuration not stated)	-2.5%	i	22.4µM*	22.4µM*	-23.7%	u
O=C(NCCc1ccc(Cl)cc1)C1CCCN(Cc2cccc(-c3ccsc3)c2)C1 (configuration not stated)	x	x	22.4µM*	14.1µM*	x	x
CCS(=O)(=O)c1ncc(Cl)c(C(=O)NCc2ccc(OC)cc2)n1	22.4µM*	x	x	x	x	u
COc1cccc(NC(=O)O[C@@H]2CO[C@H]3[C@@H]2OC[C@@H]3Nc2nccc(-c3cccc(F)c3)n2)c1	9.9%	i	44.7µM*	u	-15.6%	-17.0%
SMILES	SNCA expr inhib	FLuc inh	HEK293 tox	3T3 cytotox	NPR1 antag	HEK293 viab
CC(=O)NC1(C)CCN(Cc2ccc(-c3cccc(F)c3)cc2)C1 (configuration not stated)	111.0%[87.6 µM]	i	u	89.1µM*	-14.6%[70.6 µM]	-1.5%[87.6 µM]
c1ccc(CCN2CCNc3cc(N4CCN(c5ccccn5)CC4)ncc3C2)cc1	17.2%[87.6 µM]	i	50.1µM*	28.2µM*	-4.4%[70.6 µM]	u
Cc1cc(C)c(CNC(=O)c2nc(-c3ccnn3C)cc3c2ccn3C(C)C)c(=O)[nH]1	13.2%[87.6 µM]	i	u	89.1µM*	-0.7%[70.6 µM]	2.4%[87.6 µM]
CCc1nc(C(N)=O)c(Nc2ccc(N3CCC(N4CCN(C)CC4)CC3)c(OC)c2)nc1NC1CCOCC1	10.4%	x	x	x	x	u
CN(C)c1ccc(C2O[C@@H](c3ccccc3)C[C@H](c3ccccc3)O2)cc1 (some centres not stated)	x	x	x	x	x	-9.4%
O=C1Nc2ccc(-c3cccc(C(F)(F)F)c3)cc2C(=O)N2CCN(C(=O)c3cccc(F)c3)C[C@H]12	26.7%	u	31.6µM*	u	-3.6%	1.3%
COc1cccc(S(=O)(=O)N2CCc3c(c(CN4CCOCC4)nn3C)C2)c1	32.7%	x	-10.5%	-27.3%	x	3.8%
COc1ccc(CNc2cc3c(cn2)CN(Cc2ccccc2)CCN3)cc1OC	9.9%[87.6 µM]	i	63.1µM*	39.8µM*	0.3%[70.6 µM]	-16.4%[87.6 µM]
O=C1Nc2ccccc2CC12CCN2Cc1cccc2ccccc12 (configuration not stated)	-6.8%[87.6 µM]	i	u	89.1µM*	-6.6%[70.6 µM]	-3.5%[87.6 µM]
COc1ccc(-n2c(=O)c(C(=O)NCc3cccs3)nc3cccnc32)cc1	-19.0%	x	3.1%	-16.3%	x	-6.8%
COCCN1CCOC2(CCN([S+](=O)([O-])c3ccc(F)cc3F)CC2)C1=O	14.9%[87.6 µM]	i	-16.6%[172 µM]	u	-7.6%[70.6 µM]	7.0%[87.6 µM]
O=C1NCCCCCCN(Cc2ccncc2)[C@@H]2CN(C(=O)C3CCOCC3)CC[C@@H]12	2.3%	i	i	-12.6%	2.0%	1.9%
